PubChem BioAssay (Tox21)
Several values for one entry are separate records, joined by “and”; a condition that tells them apart may be missing. Identical values can stand only once. Results filed as inconclusive are left out. A call without a number means that no potency is given here. A number with no mark means an inactive call. Activity calls are given as the source filed them. The call rests on the fitted dose curve; in most records, active means well fitted cell-killing curve with a large enough effect in the repeat runs; inconclusive means weak or mixed curves, or effect the other way; inactive means flat fitted curve, though single readings scatter.

Assays:
[1] = cAMP Responsive Elements (CRE) small molecule antagonists, cell-based qHTS assay: qHTS cell viability counter screen (AID 2060913); further: nearly all actives have a fitted effect of over 40% in size
Method in brief: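 Viability of NKH477-stimulated (0.25 uM final) CRE-bla HEK293T cells is measured by CellTiter-Glo luminescence following 3 hrs compound exposure at 37 C.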

[2] = cAMP Responsive Elements (CRE) small molecule agonists, cell-based qHTS assay: qHTS cell viability counter screen (AID 2060914);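 further: viability read after 3 h of compound exposure; nearly all actives have a fitted effect of over 50% in size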
Method in brief: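 CRE-bla HEK 293T cells, plated 18 h at 37 °C, were exposed to compounds for 3 h at 37 °C/5% CO2. Viability was then measured in the same wells by CellTiter-Glo luminescence after 30 min at room temperature.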
Potency means the concentration at half of the fitted maximal effect.

SMILES	Potency [1]	Potency [2]	viability change, negative = cytotoxic [1]	activity change, negative = cytotoxicity [2]
CC1(C)C(=O)NC(=O)N1CO	inactive	inactive		
O=Cc1ccccc1O	inactive	inactive		
CC1=CC(=O)CC(C)(C)C1=O	inactive	inactive		
Cc1ccc(Cl)cc1	inactive	inactive		
NC(=O)c1ccc([N+](=O)[O-])cc1Cl	inactive	inactive		
Cc1ccc2nc(N)[nH]c(=O)c2c1Sc1ccncc1	inactive	inactive		
O=C[C@H](O)[C@@H](O)[C@H](O)[C@H](O)CO	inactive	inactive		
CCCCCCCCC(=O)OCC(C)OC(=O)CCCCCCCC (stereo unspecified)	inactive	inactive		
CCCCOc1ccc(OCCCN2CCOCC2)cc1	inactive	inactive		
CC(O)COc1ccccc1 (stereo unspecified)	inactive	inactive		
C=C(c1ccc(C(=O)O)cc1)c1cc2c(cc1C)C(C)(C)CCC2(C)C	inactive	inactive		
CC(C)NCC(O)c1ccc(NS(C)(=O)=O)cc1 (stereo unspecified)	inactive	inactive		
CCC1=C(C)CN(C(=O)NCCc2ccc(S(=O)(=O)NC(=O)NC3CCC(C)CC3)cc2)C1=O (stereo unspecified)	inactive	inactive		
CCOc1ccc(NC(C)=O)cc1	inactive	inactive		
CC(C)CCCCOC(=O)c1ccccc1C(=O)OCCCCC(C)C	inactive	inactive		
OCc1cccnc1	inactive	inactive		
CC(C)=CCOC(=O)c1ccccc1	inactive	inactive		
CCCCCCCC/C=C\CCCCCCCCN	inactive	inactive		
O=C(OCCCCCOC(=O)c1ccccc1)c1ccccc1	inactive	inactive		
Cc1nc2ccccc2c(=O)o1	inactive	inactive		
CC(C)Cc1ccccc1	inactive	inactive		
c1ccc(OCCOc2ccccc2)cc1	inactive	inactive		
NCc1ccc(S(N)(=O)=O)cc1	inactive	inactive		

SMILES	Potency [1]	Potency [2]	viability change, negative = cytotoxic [1]	activity change, negative = cytotoxicity [2]
CC(CO)(CO)[N+](=O)[O-]	inactive	inactive		
C/C=C(C)/C=C/C=C(C)C	inactive	inactive		
c1cc(CN2CCCCC2)cc(OCCCNc2nc3ccccc3s2)c1	inactive	inactive		
Cc1ccc(S(=O)(=O)NC(=O)NN2CCCCCC2)cc1	inactive	inactive		
c1cnc2cc3c(cc2n1)C1CNCC3C1	inactive	inactive		
O=C(O)CCCCCC(=O)O	inactive	inactive		
CCCCCC(C)O (stereo unspecified)	inactive	inactive		
NCCNC(=O)c1ccc(Cl)cn1	inactive	inactive		
CC(C)c1ccc(C#N)cc1	inactive	inactive		
N#CCCOCCC#N	inactive	inactive		
COCCOC(=O)CC#N	inactive	inactive		
CCC(C(=O)OCCOCCN(CC)CC)c1ccccc1 (stereo unspecified)	inactive	inactive		
Nc1ccnc(=O)[nH]1	inactive	inactive		
CNCCCC12CCC(c3ccccc31)c1ccccc12	inactive	inactive		
O=S(=O)(O)c1ccc(O)cc1	inactive	inactive		
CCCCCc1ccc(O)cc1	inactive	inactive		
O=C(O)CCCc1ccccc1	inactive	inactive		
CCc1ncc(C)[nH]1	inactive	inactive		
c1ccc2c(c1)[nH]c1ccccc12	inactive	inactive		
CC1=CC(=O)CC(C)(C)C1(O)/C=C/C(C)=C\C(=O)O (stereo unspecified)	inactive	inactive		
Cc1ccc(N(CC2=NCCN2)c2cccc(O)c2)cc1	inactive	inactive		
Cc1nccn1CC1CCc2c(c3ccccc3n2C)C1=O (stereo unspecified)	inactive	inactive		
CCCCCCCCCCCO	inactive	inactive		

SMILES	Potency [1]	Potency [2]	viability change, negative = cytotoxic [1]	activity change, negative = cytotoxicity [2]
CCCOC(C)=O	inactive	inactive		
CC(C)=CCC/C(C)=C/C(=O)O	inactive	inactive		
C=C(C)C(=O)OCCCCCCOC(=O)C(=C)C	inactive	inactive		
Nc1nc(Cl)cc(Cl)n1	inactive	inactive		
CC(=O)S[C@@H]1CC2=CC(=O)CC[C@]2(C)[C@H]2CC[C@@]3(C)[C@@H](CC[C@@]34CCC(=O)O4)[C@H]12	inactive	inactive		
CCCCOC(=O)[C@H](C)O	inactive	inactive		
CCCCCC(CO)CCC (stereo unspecified)	inactive	inactive		
CCCCCCCCCCCC[N+](C)(C)Cc1ccccc1	60 µM (active) and 59.2 µM (active) and 13.3 µM (active)	53.4 µM (active) and 37.4 µM (active) and 29.8 µM (active)		
CCCCNc1cc(C(=O)O)cc(S(N)(=O)=O)c1Oc1ccccc1	inactive	inactive		
C=CC(C)(CCC=C(C)C)OC(=O)CC(C)C (stereo unspecified)	inactive	inactive		
COC(=O)c1ccccc1C(=O)O	inactive	inactive		
Fc1ccc(Br)cc1	inactive	inactive		
C1=C\CC/C=C\CC/1	inactive	inactive		
O=CCCc1ccccc1	inactive	inactive		
CSCCC=O	inactive	inactive		
O=C1C=CC(=O)O1	inactive	inactive		
CCCCCCCCc1ccc(Nc2ccc(CCCCCCCC)cc2)cc1	inactive	inactive		
OC[C@H]1O[C@@H]2O[C@H]3[C@H](O)[C@@H](O)[C@@H](O[C@H]4[C@H](O)[C@@H](O)[C@@H](O[C@H]5[C@H](O)[C@@H](O)[C@@H](O[C@H]6[C@H](O)[C@@H](O)[C@@H](O[C@H]7[C@H](O)[C@@H](O)[C@@H](O[C@H]1[C@H](O)[C@H]2O)O[C@@H]7CO)O[C@@H]6CO)O[C@@H]5CO)O[C@@H]4CO)O[C@@H]3CO	inactive	inactive		
COCC(=O)Nc1c(I)c(C(=O)NCC(O)CO)c(I)c(C(=O)N(C)CC(O)CO)c1I (stereo unspecified)	inactive	inactive		
O=C(O)CC(O)C(=O)O (stereo unspecified)	inactive	inactive		
C/C(=C\C(C)CC(C)CC(C)C)C1CC(=O)OC1=O (stereo unspecified)	inactive	inactive		
C(=C(c1ccccc1)c1ccccc1)c1ccccc1	inactive	inactive		
CS(C)(=O)=O	inactive	inactive		

SMILES	Potency [1]	Potency [2]	viability change, negative = cytotoxic [1]	activity change, negative = cytotoxicity [2]
C[C@]12CCC(=O)C=C1CC[C@@H]1[C@@H]2CC[C@@]2(C)[C@H]1CC[C@]2(O)C(=O)CO	inactive	inactive		
COc1ccccc1N1CCN(CCCCNC(=O)c2ccc(-c3ccc(C(C)=O)cc3)cc2)CC1	inactive	inactive		
Cc1ncc([C@@H](CCCCCCc2ccc3c(n2)NCCC3)CC(=O)O)cn1	inactive	inactive		
CC1(C)O[C@@H]2[C@@H](CO[C@@]3(COS(N)(=O)=O)OC(C)(C)O[C@@H]23)O1	inactive	inactive		
C=CC(C)(C)O	inactive	inactive		
O=C(C(=O)c1ccco1)c1ccco1	inactive	inactive		
C1C2OC2C2C1C1CC2C2OC12 (stereo unspecified)	inactive	inactive		
CS(=O)(=O)CCNCc1ccc(-c2ccc3ncnc(Nc4ccc(OCc5cccc(F)c5)c(Cl)c4)c3c2)o1	inactive	inactive		
Nc1cc(Cl)c(N)c(Cl)c1	inactive	inactive		
CCOC(=O)Nc1ccc2c(c1)N(C(=O)CCN1CCOCC1)c1ccccc1S2	inactive	inactive		
CCC(C)C(C)=O (stereo unspecified)	inactive	inactive		
CCCC(C)CO (stereo unspecified)	inactive	inactive		
CC1(C)[C@@H](O[C@H]2O[C@H](C(=O)O)[C@@H](O)[C@H](O)[C@H]2O[C@@H]2O[C@H](C(=O)O)[C@@H](O)[C@H](O)[C@H]2O)CC[C@]2(C)[C@H]3C(=O)C=C4[C@@H]5C[C@@](C)(C(=O)O)CC[C@]5(C)CC[C@@]4(C)[C@]3(C)CC[C@@H]12	inactive	inactive		
CC(C)(CO)[N+](=O)[O-]	inactive	inactive		
O=C(Oc1ccccc1)c1ccc(O)cc1	inactive	inactive		
Nc1ccc(N=Nc2ccccc2)c(N)n1	inactive	inactive		
O=C(O)Cn1c(=O)n(Cc2ccc(Br)cc2F)c(=O)c2ccc(Cl)cc21	inactive	inactive		
CCOc1ccccc1O	inactive	inactive		
C1COC(NC(C2CC2)C2CC2)=N1	inactive	inactive		
CC[N+](CC)(CC(=O)Nc1c(C)cccc1C)Cc1ccccc1 (tested in a mixture with another compound)	inactive	inactive		
O=C(c1ccccc1)c1ccc(O)cc1	inactive	inactive		
O=C1CC(c2ccc(Cl)cc2)CC(=O)N1	inactive	inactive		
CCCCCCCCN	inactive	inactive		

SMILES	Potency [1]	Potency [2]	viability change, negative = cytotoxic [1]	activity change, negative = cytotoxicity [2]
Cc1[nH]c(=O)c(C#N)cc1-c1ccc2nccn2c1	inactive	inactive		
Nc1nc(N)nc(-c2cc(Cl)ccc2Cl)n1	inactive	inactive		
Cc1ccccc1S(N)(=O)=O	inactive	inactive		
O=S(=O)(O)c1ccc2cc(O)c(S(=O)(=O)O)cc2c1	inactive	inactive		
CCCCCCCCCCCCCCCCCCOCC(O)CO (stereo unspecified)	inactive	inactive		
Nc1ccc2c(S(=O)(=O)O)cccc2c1S(=O)(=O)O	inactive	inactive		
CCCC/C=C/C=C\C=O	inactive	inactive		
COc1cc(/C=C/c2ccccc2)oc(=O)c1	inactive	inactive		
C=C(C)C1CC=C(C)C(OC(C)=O)C1 (stereo unspecified)	inactive	inactive		
Cc1nc2sccn2c(=O)c1CCN1CCC(=C(c2ccc(F)cc2)c2ccc(F)cc2)CC1	inactive	inactive		
N=C(N)N	inactive	inactive		
CC1(C)C(=O)C(C)(C)C1=O	inactive	inactive		
CCCCC1CCC(=O)O1 (stereo unspecified)	inactive	inactive		
C=C(C)C(=O)OCCCCCCCCCCCCCCCCCC			12.4% [at 18.9 µM]	2.15% [at 18.9 µM]
O=C(O)c1ccc(O)cc1O	inactive	inactive		
CCN1CCC[C@H]1CNC(=O)c1cc(S(N)(=O)=O)ccc1OC	inactive	inactive		
C[C@H]1C[C@@H]2[C@H]([C@@H](O)C[C@@]3(C)[C@H]2CC[C@]3(O)C(=O)CO)[C@@]2(C)C=CC(=O)C=C12	inactive	inactive		
CC(C)(C)c1ccc(-c2ccc(C(C)(C)C)cc2)cc1	inactive	inactive		
CCCCCCCCCCCC(=O)Cl	inactive	inactive		
CCOc1ccc(Cc2nccc3cc(OCC)c(OCC)cc23)cc1OCC	inactive	inactive		
CN1CC(=O)N2[C@H](c3ccc4c(c3)OCO4)c3[nH]c4ccccc4c3C[C@@H]2C1=O	inactive	inactive		
